Reference: PubChem BioAssay (NCATS)
Results filed as inconclusive are left out. The source made the active and inactive calls. Calls come from the whole dose curve; as a rule, active = well fitted curve in the direction sought with a large enough effect; inconclusive = small, poorly fitted or top-dose-only effect, or another doubt; inactive = no such curve, though single readings can be large; an effect the other way counts as inactive or inconclusive.

Columns and labels:
[1] = qHTS Assay for Identifying Gametocytocidal Compounds (AID 743244); note: potency is the fitted concentration of half-maximal effect;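 for max response: % is set by controls: 0 for no effect and ±100 for the full control effect; actives lower the fluorescent signal which means gametocytes are killed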; conditions: P. falciparum 3D7 stage III-V gametocytes, alamarBlue, 72 h; max response: stronger effect = lower value
Summary of the method: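 Using 20,000 stage III–V 3D7 gametocytes per well, compounds were incubated 72 h under 37 °C/5% CO2. Viability was then assessed by 24 h alamarBlue reduction, measured fluorometrically at 525/598 nm.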

[2] = qHTS assay for measurement of the activity of small molecule inhibitors on Zika virus induced Caspase-3 activity in human iPSC derived neural progenitor cells (hNPCs) (AID 1224857); note: nearly all actives have a fitted effect of over 65% in size; note: potency is the fitted concentration of half-maximal effect; for activity change, negative = inhibition: % of control where 0% means no effect
Summary of the method: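 After overnight (16–20 h) culture at 350 cells/well, hNPCs get compound, then ZIKV 2 FFU/cell one hour later. Six hours on, Caspase-Glo 3/7 is added and luminescence measured.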

[3] = qHTS assay for measurement of the activity of small molecule inhibitors on Zika virus induced Caspase-3 activity in human astrocytoma cells (AID 1224859);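 note: plate controls were ZIKV-infected untreated cells for no effect and uninfected cells for full effect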
Summary of the method: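 Inhibition of Zika-induced caspase-3/7 activity: SNB-19 cells, 1 h compound pretreatment, ZIKV 2 FFU/cell for 6 h at 37 C, Caspase-Glo luminescence read-out.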

[4] = qHTS assay to identify small molecule inhibitors of chordoma cells - UCH-1 (AID 1259355); note: nearly all actives have a fitted effect of over 55% in size; note: potency is the fitted concentration of half-maximal effect; series mostly up to about 46 µM
Summary of the method: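 A 48hr growth-inhibition format: each drug tested at 15 concentrations together with added auranofin, camptothecin, doxorubicin, rubitecan and topotecan, with cell viability quantified as CellTiter-Glo luminescence.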

[5] = qHTS assay to identify small molecule inhibitors of chordoma cells - UCH-2 (AID 1259356); note: potency is the fitted concentration of half-maximal effect; for activity change, negative = inhibition: series mostly up to about 46 µM; % is set by controls: 0 for no effect and ±100 for the full control effect
[6] = P-glycoprotein substrates identified in KB-8-5-11 adenocarcinoma cell line, qHTS therapeutic library screen (AID 1346987); note: nearly all actives have a fitted effect of over 65% in size; note: potency is the fitted concentration of half-maximal effect
Summary of the method: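 Compounds are pinned in dose-response onto KB-8-5-11 cells (500 cells/well, colchicine-free medium) and left 72 h at 37 degree C. CellTiter-Glo luminescence then yields AC50 values.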

Cc1cccc(C)c1NC(=O)c1ccccc1C(=O)O
inactive: max response [1] -7.1% | Potency [2] | outcome [3] | Potency [4] | Potency [5] | Potency [6]

CCOC(=O)[C@@](C)(N)Cc1ccc(O)c(O)c1
inactive: max response [1] 1.03% | Potency [2] | outcome [3] | Potency [4] | Potency [5] | Potency [6]

CCN[C@@H]1C[C@H](N)[C@@H](OC2OC(CN)=CCC2N)[C@H](O)[C@H]1O[C@H]1OC[C@](C)(O)[C@H](NC)[C@H]1O (some centres not stated)
inactive: max response [1] 13.5% | activity change, negative = inhibition [2] 22% [at 0.568 µM] | activity change, negative = inhibition [3] 15.8% [at 0.568 µM] | Potency [4] | Potency [5] | Potency [6]

O=C(Nc1ccc([N+](=O)[O-])cc1)Nc1ccc([N+](=O)[O-])cc1
inactive: max response [1] 3.29% | Potency [2] | outcome [3] | Potency [4] | Potency [5] | Potency [6]

COc1cc(C)nc(-n2nc(C)cc2OC)n1
inactive: Potency [2] | outcome [3] | Potency [4] | Potency [5] | Potency [6]

FC1(F)C(F)(F)C(F)(F)C2(F)C(F)(F)C(F)(F)C(F)(F)C(F)(F)C2(F)C1(F)F (configuration not stated)
inactive: max response [1] -4.02% | Potency [2] | outcome [3] | Potency [4] | Potency [5] | Potency [6]

CCOC(=O)c1c(N)sc2c1CCN(Cc1ccccc1)C2
inactive: Potency [2] | outcome [3] | Potency [4] | Potency [5] | Potency [6]
active: Potency [1] 11.2 µM

C#C[C@]1(OC(C)=O)CC[C@H]2[C@@H]3CCC4=C/C(=N/O)CC[C@@H]4[C@H]3CC[C@@]21CC
inactive: max response [1] -2.23% | Potency [2] | outcome [3] | Potency [4] | Potency [5]
active: Potency [6] 6.51 µM

CC(C)Nc1cccnc1N1CCN(C(=O)c2cc3cc(NS(C)(=O)=O)ccc3[nH]2)CC1
inactive: max response [1] -8.7% | Potency [2] | outcome [3] | Potency [4] | Potency [5] | Potency [6]

CCC1NC(=O)c2cc(S(N)(=O)=O)c(Cl)cc2N1 (configuration not stated)
inactive: max response [1] 5.58% | Potency [2] | outcome [3] | Potency [4] | Potency [5] | Potency [6]

COc1cc(NS(=O)(=O)c2ccc(N)cc2)ncn1
inactive: max response [1] -7.94% | Potency [2] | outcome [3] | Potency [4] | Potency [5] | Potency [6]

N[C@H](C(=O)O)[C@@H](O)c1ccc(O)c(O)c1
inactive: max response [1] 1.39% | Potency [2] | outcome [3] | Potency [4] | Potency [5] | Potency [6]

CCCCC(CC)COC(=O)/C=C/c1ccc(OC)cc1 (configuration not stated)
inactive: max response [1] 11.8% | Potency [2] | outcome [3] | Potency [4] | Potency [5] | Potency [6]

O=C(CCCN1CC=C(n2c(=O)[nH]c3ccccc32)CC1)c1ccc(F)cc1
inactive: max response [1] 7.51% | Potency [2] | outcome [3] | Potency [4] | Potency [5] | Potency [6]

NCc1ccccc1Sc1ccccc1CO
inactive: max response [1] -6.07% | Potency [2] | outcome [3] | Potency [4] | Potency [5] | Potency [6]

CCN(CC)CCNC(=O)c1cc(Br)c(N)cc1OC
inactive: max response [1] -8.23% | Potency [2] | outcome [3] | Potency [4] | Potency [5] | Potency [6]

CC(=C(CCOC(=O)C(C)C)SSC(CCOC(=O)C(C)C)=C(C)N(C=O)Cc1cnc(C)nc1N)N(C=O)Cc1cnc(C)nc1N
inactive: max response [1] -5.02% | outcome [3] | Potency [4] | Potency [5] | Potency [6]
active: Potency [2] 11.2 µM

COc1ccc2c(c1)c1c3n2CCN(C)C3=NCC1
inactive: max response [1] 18.4% | Potency [2] | outcome [3] | Potency [4] | Potency [5] | Potency [6]

O=C(Nc1ncc([N+](=O)[O-])s1)c1cccs1
active: Potency [4] 14.1 µM | Potency [6] 16.4 µM
inactive: max response [1] 35.1% | Potency [2] | outcome [3] | Potency [5]

CCCCCCCCCCCCOCCOCCOCCOCCOCCOCCOCCOCCOCCO
active: Potency [6] 3.26 µM
inactive: max response [1] 14.7% | Potency [2] | outcome [3] | Potency [4] | Potency [5]

CC(=O)NO
inactive: max response [1] 6.13% | Potency [2] | outcome [3] | Potency [4] | Potency [5] | Potency [6]

C[C@H]1O[C@@H](O[C@H]2CC[C@@]3(C)[C@H](CC[C@@H]4[C@@H]3C[C@@H](O)[C@]3(C)[C@@H](C5=CC(=O)OC5)CC[C@]43O)C2)C[C@H](O)[C@@H]1O[C@H]1C[C@H](O)[C@H](O[C@H]2C[C@H](O)[C@H](O[C@@H]3O[C@H](CO)[C@@H](O)[C@H](O)[C@H]3O)[C@@H](C)O2)[C@@H](C)O1
active: Potency [4] 0.708 µM | Potency [5] 0.58 µM | Potency [6] 0.651 µM
inactive: max response [1] -0.158% | Potency [2] | outcome [3]

CC1=C(C(=O)O)N2C(=O)[C@@H](NC(=O)[C@H](N)c3ccccc3)[C@H]2SC1
inactive: max response [1] 2.91% | Potency [2] | outcome [3] | Potency [4] | Potency [5] | Potency [6]

N/C(=N\N=C\c1ccc(Cl)cc1)N/N=C/c1ccc(Cl)cc1
inactive: max response [1] 0.563% | Potency [2] | outcome [3] | Potency [4] | Potency [5] | Potency [6]

OCc1ccccn1
inactive: max response [1] -7.21% | Potency [2] | outcome [3] | Potency [4] | Potency [5] | Potency [6]

NS(=O)(=O)c1cc2c(cc1Cl)NC(CC1CCCC1)NS2(=O)=O (configuration not stated)
inactive: max response [1] 17.3% | Potency [2] | outcome [3] | Potency [4] | Potency [5] | Potency [6]

COc1cc(O)c(C(=O)c2ccccc2)cc1S(=O)(=O)O
inactive: max response [1] -9.98% | Potency [2] | outcome [3] | Potency [4] | Potency [5] | Potency [6]

CC(=O)Nc1ccc(CC(=O)O)cc1
inactive: max response [1] 7.88% | Potency [2] | outcome [3] | Potency [4] | Potency [5] | Potency [6]
